According to the supplement of paper PMC3334620:
The full ranking holds about 33,000 sequences; the median of “E-score (-0.5 to 0.5)” is about -0.015, and the highest 2% start at about 0.3. The entries come from a sample that favours the highest values as a whole.

target: T1, Abf1 (UniProt P14164); experiment: PBM E-score (8-mer binding enrichment) (E-score (-0.5 to 0.5)); higher = stronger / more preferred TF binding; settings: protein concentration: 200 nM; construct: GST-full length
T1 sequence: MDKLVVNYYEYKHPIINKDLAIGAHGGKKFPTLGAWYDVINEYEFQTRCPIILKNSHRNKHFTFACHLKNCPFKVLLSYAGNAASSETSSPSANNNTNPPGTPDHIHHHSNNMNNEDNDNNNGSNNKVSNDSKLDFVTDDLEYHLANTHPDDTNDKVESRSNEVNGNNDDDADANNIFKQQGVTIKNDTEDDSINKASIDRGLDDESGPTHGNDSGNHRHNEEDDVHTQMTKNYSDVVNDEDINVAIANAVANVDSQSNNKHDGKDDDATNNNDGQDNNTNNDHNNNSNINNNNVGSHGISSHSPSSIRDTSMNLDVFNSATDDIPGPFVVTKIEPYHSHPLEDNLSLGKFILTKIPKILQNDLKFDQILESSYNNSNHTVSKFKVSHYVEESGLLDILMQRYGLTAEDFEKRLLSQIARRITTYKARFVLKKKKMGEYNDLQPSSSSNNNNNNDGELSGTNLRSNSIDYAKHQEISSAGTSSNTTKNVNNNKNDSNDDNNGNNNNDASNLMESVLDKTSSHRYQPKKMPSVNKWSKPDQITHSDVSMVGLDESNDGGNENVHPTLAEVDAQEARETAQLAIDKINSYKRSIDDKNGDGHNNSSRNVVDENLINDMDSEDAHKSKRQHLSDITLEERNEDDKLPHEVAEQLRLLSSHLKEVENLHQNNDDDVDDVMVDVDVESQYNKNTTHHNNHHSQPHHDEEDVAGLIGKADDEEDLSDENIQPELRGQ
Procedure: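 Universal 'all 10-mer' protein binding microarrays (Agilent AMADID 015681) probed with GST-tagged S. cerevisiae TFs (full-length or DBD) made by in vitro transcription/translation (PURExpress), about 100-200 nM. Bound TF was detected with fluorescent anti-GST. Each ungapped 8-mer (which stands for itself and its reverse complement) is scored by the PBM enrichment score (E-score), a modified Wilcoxon-Mann-Whitney statistic from -0.5 to +0.5, computed with the Universal PBM Analysis Suite. Scale: above 0.35 generally sequence-specific binding.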

**Q.** How did the “PBM E-score” value turn out when GGATATCA was run?
**A.** 0.247

**Q.** For ATCACGCG, which “PBM E-score” value is on record?
**A.** 0.373

**Q.** With AGTCGTGC as the sequence, how does the “PBM E-score” value read?
**A.** 0.0998

**Q.** ACGACGAT was tested. Which “PBM E-score” value did it give?
**A.** 0.315

**Q.** AAGTGATG was tested. Which “PBM E-score” value did it give?
**A.** 0.314

**Q.** With ACGAACCC as the sequence, how does the “PBM E-score” value read?
**A.** 0.0128

**Q.** Which “PBM E-score” value does the source give for AACTCTAT here?
**A.** -0.096

**Q.** Which “PBM E-score” value does the source give for GTGACGGA here?
**A.** 0.149

**Q.** For TGTATAAA, which “PBM E-score” value is on record?
**A.** 0.116

**Q.** For GGGGCATA, which “PBM E-score” value is on record?
**A.** -0.184

**Q.** AGGGGTAT was tested. Which “PBM E-score” value did it give?
**A.** -0.179

**Q.** How did the “PBM E-score” value turn out when ACATATCC was run?
**A.** 0.236

**Q.** AGATCATG was tested. Which “PBM E-score” value did it give?
**A.** 0.262

**Q.** GGGGGCAA was tested. Which “PBM E-score” value did it give?
**A.** -0.0502

**Q.** CAGAAGGG was tested. Which “PBM E-score” value did it give?
**A.** -0.136

**Q.** Which “PBM E-score” value does the source give for ATTATCAG here?
**A.** 0.0821

**Q.** With AATGTCAA as the sequence, how does the “PBM E-score” value read?
**A.** -0.00569

**Q.** For CCACCTAC, which “PBM E-score” value is on record?
**A.** -0.011

**Q.** Which “PBM E-score” value does the source give for ACGTAGAC here?
**A.** 0.0202

**Q.** Which “PBM E-score” value does the source give for AAGTGAGA here?
**A.** 0.0815

**Q.** With CGGCAGGC as the sequence, how does the “PBM E-score” value read?
**A.** -0.0216

**Q.** Which “PBM E-score” value does the source give for AATCCAGG here?
**A.** 0.0662

**Q.** How did the “PBM E-score” value turn out when TGGTGGAA was run?
**A.** -0.0333

**Q.** Which “PBM E-score” value does the source give for TCTCGTAA here?
**A.** 0.306

**Q.** For ACGAAGTC, which “PBM E-score” value is on record?
**A.** 0.152

**Q.** CCCTCGGA was tested. Which “PBM E-score” value did it give?
**A.** 0.00175

**Q.** AACCGGTT was tested. Which “PBM E-score” value did it give?
**A.** 0.0655

**Q.** Which “PBM E-score” value does the source give for AAAGGGAA here?
**A.** -0.0729

**Q.** CACTTTTC was tested. Which “PBM E-score” value did it give?
**A.** 0.192

**Q.** With GTATATGA as the sequence, how does the “PBM E-score” value read?
**A.** 0.12

**Q.** GTCATCAA was tested. Which “PBM E-score” value did it give?
**A.** 0.31

**Q.** CGTGGGAG was tested. Which “PBM E-score” value did it give?
**A.** 0.0501

**Q.** For CACTTCAG, which “PBM E-score” value is on record?
**A.** 0.0421

**Q.** For ATCGTCAC, which “PBM E-score” value is on record?
**A.** 0.389

**Q.** For CATCACTA, which “PBM E-score” value is on record?
**A.** 0.351

**Q.** With GTGGTATA as the sequence, how does the “PBM E-score” value read?
**A.** -0.0621

**Q.** For ATAGATAC, which “PBM E-score” value is on record?
**A.** -0.0386

**Q.** With CCCGAGCC as the sequence, how does the “PBM E-score” value read?
**A.** -0.299

**Q.** Which “PBM E-score” value does the source give for CGGTGAAA here?
**A.** 0.186

**Q.** For GGTACAGA, which “PBM E-score” value is on record?
**A.** 0.00644

**Q.** With ACACAAAC as the sequence, how does the “PBM E-score” value read?
**A.** 0.0247

**Q.** How did the “PBM E-score” value turn out when AGACGTGA was run?
**A.** 0.227

**Q.** Which “PBM E-score” value does the source give for GGATGAGA here?
**A.** -0.0398

**Q.** Which “PBM E-score” value does the source give for ACTGTCAT here?
**A.** 0.0825

**Q.** How did the “PBM E-score” value turn out when TGACGTCA was run?
**A.** 0.314

**Q.** Which “PBM E-score” value does the source give for ATCATTCG here?
**A.** 0.332

**Q.** Which “PBM E-score” value does the source give for CGTATTGA here?
**A.** 0.307

**Q.** Which “PBM E-score” value does the source give for AATTGAAG here?
**A.** -0.0559

**Q.** ACGGCAAT was tested. Which “PBM E-score” value did it give?
**A.** 0.277

**Q.** For AGTATATG, which “PBM E-score” value is on record?
**A.** 0.0541

**Q.** How did the “PBM E-score” value turn out when CAATATTA was run?
**A.** 0.271

**Q.** Which “PBM E-score” value does the source give for GGCCGGCA here?
**A.** -0.157

**Q.** For GTCGTGCA, which “PBM E-score” value is on record?
**A.** 0.374

**Q.** Which “PBM E-score” value does the source give for GGGTGACA here?
**A.** 0.257

**Q.** With CAACAAAC as the sequence, how does the “PBM E-score” value read?
**A.** -0.112

**Q.** How did the “PBM E-score” value turn out when CCGTCGTA was run?
**A.** 0.282

**Q.** With AATGACTA as the sequence, how does the “PBM E-score” value read?
**A.** 0.222

**Q.** With ATACCCCA as the sequence, how does the “PBM E-score” value read?
**A.** 0.0583

**Q.** With CGAATGGA as the sequence, how does the “PBM E-score” value read?
**A.** 0.0823

**Q.** With GTAAGCAA as the sequence, how does the “PBM E-score” value read?
**A.** 0.0905

**Q.** How did the “PBM E-score” value turn out when GAAACCGC was run?
**A.** -0.15

**Q.** ATGATAGA was tested. Which “PBM E-score” value did it give?
**A.** 0.103

**Q.** With CGAAGCCG as the sequence, how does the “PBM E-score” value read?
**A.** -0.0718

**Q.** AGCATCAC was tested. Which “PBM E-score” value did it give?
**A.** -0.0618

**Q.** For CATGTCAG, which “PBM E-score” value is on record?
**A.** 0.0449

**Q.** Which “PBM E-score” value does the source give for AGTACTCA here?
**A.** -0.0128

**Q.** For CCACCTGA, which “PBM E-score” value is on record?
**A.** -0.0561

**Q.** For CTACGAAA, which “PBM E-score” value is on record?
**A.** 0.122

**Q.** For CTGTCGGA, which “PBM E-score” value is on record?
**A.** -0.123

**Q.** GAAGCTGA was tested. Which “PBM E-score” value did it give?
**A.** -0.0959

**Q.** Which “PBM E-score” value does the source give for CTTATCAA here?
**A.** 0.164

**Q.** How did the “PBM E-score” value turn out when AGCATCAT was run?
**A.** 0.0136

**Q.** With ACCCTTCA as the sequence, how does the “PBM E-score” value read?
**A.** -0.0788

**Q.** How did the “PBM E-score” value turn out when GCACGAAC was run?
**A.** 0.269

**Q.** ACATACTA was tested. Which “PBM E-score” value did it give?
**A.** 0.109

**Q.** For CTGACTCC, which “PBM E-score” value is on record?
**A.** -0.131

**Q.** CGTGTCAC was tested. Which “PBM E-score” value did it give?
**A.** 0.327

**Q.** GACCAAAA was tested. Which “PBM E-score” value did it give?
**A.** 0.183

**Q.** Which “PBM E-score” value does the source give for GAGTATAC here?
**A.** 0.0804

**Q.** ATGACATG was tested. Which “PBM E-score” value did it give?
**A.** 0.358

**Q.** With ACGAAAAG as the sequence, how does the “PBM E-score” value read?
**A.** 0.218

**Q.** For AAGATGAT, which “PBM E-score” value is on record?
**A.** 0.304

**Q.** GCGAATGA was tested. Which “PBM E-score” value did it give?
**A.** 0.173

**Q.** For AGATTTCA, which “PBM E-score” value is on record?
**A.** -0.0514

**Q.** Which “PBM E-score” value does the source give for CATGACGA here?
**A.** 0.374

**Q.** AACCGTCG was tested. Which “PBM E-score” value did it give?
**A.** 0.298

**Q.** How did the “PBM E-score” value turn out when CACAAAAA was run?
**A.** 0.0732
